Assay outcomes: PubChem BioAssay, National Center for Advancing Translational Sciences (NCATS)
The list is not random: actives were taken first. Their share in the collection is about 4.7%.
D1 antag – blocks dopamine activation of the human D1 receptor; HEK293 TREx D1 cells, calcium flux, dopamine EC80; active compounds read low; activity change, negative = inhibition, % at 10 µM; hit rate 3.2% among 360,000; AID 504652; in the data active means activity change below about -30%; further: on the % scale 0 is the no-effect control and ±100 the full control effect
Target sequence (P21728 whole entry, looked up): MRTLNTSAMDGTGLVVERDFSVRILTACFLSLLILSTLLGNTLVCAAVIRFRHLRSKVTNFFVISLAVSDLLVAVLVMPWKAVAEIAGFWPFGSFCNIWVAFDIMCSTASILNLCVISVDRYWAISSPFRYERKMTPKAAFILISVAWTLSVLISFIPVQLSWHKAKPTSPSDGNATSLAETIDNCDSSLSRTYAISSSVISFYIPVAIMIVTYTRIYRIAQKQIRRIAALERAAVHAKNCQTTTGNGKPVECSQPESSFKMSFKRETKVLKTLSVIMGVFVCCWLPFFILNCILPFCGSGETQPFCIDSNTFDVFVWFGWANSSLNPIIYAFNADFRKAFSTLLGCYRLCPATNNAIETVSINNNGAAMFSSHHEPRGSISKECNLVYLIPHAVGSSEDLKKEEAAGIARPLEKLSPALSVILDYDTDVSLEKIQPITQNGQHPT
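Antagonism measured as reduced calcium response to an EC80 dopamine addition following 180 s compound pre-read; cells were inducible HEK293 Trex D1 plated overnight at 30 C, read kinetically at 1 cycle/sec.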
TRHR enhancer – allosterically enhances the human TRH receptor; TRHR cells, fluo-8 calcium fluorescence, EC20 TRH enhancement; enhancement, % at 2 µM; P34981; hit rate 0.66% among 360,000; AID 493056; in the data active means enhancement above about 30%; further: 0% is about no effect
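TRHR-expressing cells loaded with fluo-8 calcium dye were read kinetically (ex 480/em 530) during compound addition, then stimulated with an EC20 of TRH (10 nM final). Enhancement of the Gq-mediated intracellular calcium response was scored.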
D1 ag – human D1 receptor agonism. hit rate 1% among 360,000. activation, % at 2 µM. HEK293 T-REx D1 cells, calcium flux, agonist mode. AID 504660; further: 0% is about no effect
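Tetracycline-induced HEK293 TREx D1 cells, force-coupled to calcium signalling, were dye-loaded with a no-wash calcium kit. Compound was pin-added after a 10 s baseline. Fluorescence was read kinetically at 1 cycle/s for 180 s, with calcium rises flagged as agonism.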
D1 potentiator – human D1 dopamine receptor positive modulation; P21728; HEK293 TREx D1 cells, calcium flux, dopamine EC20 potentiation; potentiation, % at 10 µM; hit rate 0.036% among 360,000; AID 504651; in the data active means potentiation above about 30%; further: 0% is about no effect
TRHR ag – activates the human TRH receptor; P34981; TRHR cells, calcium flux fluo-8, FDSS agonist mode; activation, % at 2 µM; hit rate 0.18% among 360,000; AID 493084; further: 0% is about no effect
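Fluo-8-loaded TRHR cells; 10 s baseline, compound added, kinetic Ca2+ fluorescence read 1/s, agonist mode.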
* marks the source's active call; other numbers are inactive results; nt = no result given; ! = a repeat was not active. Unless noted, no stated cut-off is given here; in the data, active means activation above about 30%; inactive means the rest.

SMILES | D1 antag | TRHR enhancer | D1 ag | D1 potentiator | TRHR ag
O=C(NC12CC3CC(CC(C3)C1)C2)c1ccc(Br)o1 | -2 | 9 | 9 | -5 | -2
COc1ccccc1NC(=O)c1ccc(NC(=O)COC(=O)C2CC2C)cc1 (stereo not drawn) | -43* | 8 | 0 | -7 | 0
Cc1nc(C)c(-c2csc(Nc3ccc(O)cc3C)n2)s1 | -32* | -3 | 7 | -10 | -1
Cc1ccc(S(=O)(=O)N2CCOCC2)cc1NC(=O)c1cc([N+](=O)[O-])ccc1N1CCOCC1 | -69* | -1 | -2 | 0 | 0
CCCCCc1cc(=O)oc2c(C(CCN3CCCCC3)c3cc(OC)c(OC)c(OC)c3)c(OC)cc(OC)c12 (stereo not drawn) | 15 | 6 | 18 | 2 | 3
Cc1ccc(CNS(=O)(=O)c2ccc3c(c2)NC(=O)CS3)cc1 | -34* | 8 | 6 | -3 | -1
O=C1CC(c2ccc(F)cc2)Sc2nc(C34CC5CC(CC(C5)C3)C4)nn21 (stereo not drawn) | -52* | 30 | 2 | -8 | 0
COC(=O)C1=C(C)N(Cc2ccco2)C(=O)N[C@H]1c1ccccc1 | -49* | 0 | -1 | 1 | 0
Cc1ccc(S(=O)(=O)N2CCOCC2)cc1NC(=O)CSc1nnnn1C | -35* | 0 | 3 | 2 | 4
COc1ccc(NC(=O)C(NC(=O)/C=C\c2ccc3c(c2)OCO3)c2ccccc2)cc1 (stereo not drawn) | 3 | 0 | 5 | -1 | 1
Cc1cc(C(=O)Nc2ccccc2C(=O)O)ccc1NC(=O)COc1ccccc1Cl | -2 | 35* | 0 | -1 | -1
Cc1cc(-c2nc3ncccc3o2)ccc1NC(=O)c1ccc(Br)cc1 | 5 | -8 | 1 | 1 | -1
NS(=O)(=O)c1ccc(CCNC(=O)COC(=O)CCc2ccccc2)cc1 | -16 | 2 | 2 | -5 | 0
Cc1ccc(OCC(=O)Nc2cc(C)on2)c([N+](=O)[O-])n1 | 4 | -5 | 1 | 5 | 1
COc1cc(/C=C/c2cc[n+](C)cc2)ccc1OCC(=O)Nc1ccccc1 | -9 | -2 | 2 | -7 | 1
Nc1ccccc1S(=O)(=O)C(F)F | -5 | -1 | 1 | 0 | -1
Fc1ccc(C(NCCc2ccc(Cl)cc2)c2nnc(-c3ccccc3)o2)c(Cl)c1 (stereo not drawn) | -16 | 6 | 64* | 9 | 0
COc1cc(OC)cc(C(=O)NC2CC3CCC(C2)N3C)c1 (stereo not drawn) | -54* | 1 | 1 | -14 | 1
C#CCOCCOCCOCCNc1nc(N2CCN(C(=O)CCCCCCCCCCNC(=O)[C@H](CCCCN)n3cc(C)nn3)CC2)nc(N2CCN(C(=O)CCCCCCCCCCNC(=O)[C@@H]([C@H](C)O)n3cc(C)nn3)CC2)n1 | 21 | 20 | 34* | -2 | 0
COc1cc(CC(=O)OCC(=O)NCC(C)C)cc(OC)c1OC | -33* | -1 | 9 | -3 | 2
CCC1CCCCN1C(=O)c1cc(COc2ccc3ncccc3c2)on1 (stereo not drawn) | -42* | -1 | 12 | -4 | 0
Cc1cc(C)c2nc(NC(=O)C3CSC4(C)CCC(=O)N34)sc2c1 (stereo not drawn) | 8 | 3 | 2 | -3 | 0
CCOc1ccccc1NC(=O)Cn1c(=O)oc2cc(S(=O)(=O)NCc3ccccc3)ccc21 | -39* | -5 | 2 | -3 | -1
COc1ccc(C(=O)COC(=O)CCN2C(=O)C3CC=CCC3C2=O)c(OC)c1 (stereo not drawn) | -4 | 7 | 0 | 1 | -1
COc1ccc2c(c1OC)C(=O)N1c3ccccc3COC21 (stereo not drawn) | -6 | 25 | -1 | -4 | 0
SMILES | D1 antag | TRHR enhancer | D1 ag | D1 potentiator | TRHR ag
CC1(C)NC(=O)N(CC(O)COc2ccccc2C(=O)N2CCCCC2)C1=O (stereo not drawn) | -30* | -2 | 2 | -2 | 0
O=C(Nc1ccccc1)Nc1ccc(Br)c(Cl)c1 | -31* | -9 | 26 | -8 | 1
COc1cccc(CNC(=O)CCn2c(=O)c3cccn3c3ccc(F)cc32)c1OC | 4 | -26 | -2 | -4 | -1
CC1CCCC(NC(=O)COC(=O)c2ccccc2Sc2ccccc2C#N)C1C (stereo not drawn) | 1 | 30* | 3 | -4 | 0
CCc1ccccc1NC(=O)c1cccc(NC(=O)/C=C/c2ccco2)c1 | -36* | -5 | 9 | -18 | -1
COc1cccc(N2CCN(C(=O)C(CCSC)NS(=O)(=O)c3ccc4c(c3)oc(=O)n4C)CC2)c1 (stereo not drawn) | 15 | 4 | 0 | 2 | 0
NC(=O)c1cc(S(=O)(=O)Nc2cccc(F)c2)co1 | -46* | 3 | 1 | 3 | 0
CCN(CC)c1ccc2ccc(=O)oc2c1 | -6 | 0 | 1 | -1 | 0
NC(=O)c1oc2ccccc2c1NC(=O)CN1CCCCC1 | -12 | -8 | -1 | -8 | 0
Cc1ccc(-n2nnnc2SCC(=O)Nc2sccc2C#N)cc1 | -66* | -1 | 11 | -5 | 0
CN(C)c1ccc(/C=C/c2ccc3ccccc3[n+]2C)cc1 | 9 | -3 | 2 | 1 | 0
CC(C)N1CCN(Cc2cccn2-c2nccs2)CC1CCO (stereo not drawn) | 6 | 36* | 14 | 1 | 2
Cc1cccc(Nc2ncnc(N)n2)c1 | -33* | -2 | 2 | -6 | 2
CCOC(=O)C1=C(C)n2c(s/c(=C/c3cccc([N+](=O)[O-])c3)c2=O)=NC1c1ccc(O)c(OC)c1 (stereo not drawn) | -90* | 3 | 9 | 2 | 3
O=C(CN1CCN(c2cccc(Cl)c2)CC1)NCc1ccccc1 | -15 | -2 | 1 | -1 | 0
COc1ccc2c(c1)c1c(c(=O)n(Cc3ccccc3)c(=O)n1CC(=O)NCc1ccccc1Cl)n2C | 7 | -18 | 9 | 0 | 0
COc1ccc(-c2cc3c(=O)n(CC(=O)Nc4ccc(Br)c(C)c4)ccn3n2)cc1OC | 8 | -5 | 0 | -1 | 0
O=C(NC1(C(F)(F)F)N=C(c2ccccc2)N(C2CCCCC2)C1=O)c1ccc(F)cc1 (stereo not drawn) | 2 | 21 | -1 | -1 | -1
Cc1ccc(C)c(CN2C(=O)c3ccccc3S(=O)(=O)c3ccc(C(=O)Nc4cc(F)ccc4F)cc32)c1 | -6 | 1 | 2 | -1 | 1
CCN(CC(=O)Nc1c(F)cccc1F)C(=O)c1cccnc1Sc1ccccc1 | 4 | 4 | 4 | 3 | 0
Cc1ccc(Cl)cc1NC(=O)Cn1c(=O)n(CCC(=O)NCc2ccc3c(c2)OCO3)c(=O)c2sccc21 | -17 | 9 | 4 | 1 | 1
Cc1ccc(NC(=O)c2cnc(SCC(=O)N3CCCc4ccccc43)n(C)c2=O)cc1 | nt | 3 | -4 | -1 | 0
Cc1cc(C)cc(NC(c2cccc(Cl)c2)c2nnc(-c3ccccc3)o2)c1 (stereo not drawn) | 0 | -4 | 0 | -4 | -1
